# Measured values as given in PubChem BioAssay (Tox21).
# Inconclusive results are not listed. Values without a mark were called inactive. Active and inactive are the calls of the source. Calls follow the shape of the full dose curve.
# Assay: p53 small molecule agonists, cell-based qHTS assay with human liver microsomes: qHTS cell viability counter screen (AID 1963579); also: nearly all actives have a fitted effect of over 45% in size
# Settings: p53RE-bla HCT-116 viability, ATP luminescence, 16 h, HLM; series mostly up to 66 µM; activity change, negative = cytotoxicity: at the top concentration
# Summary of the method: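 Seed p53RE-bla cells at 4,000 per well; incubate 5 h at 37 C; add compound, human liver microsomes and NADPH; incubate 16 h at 37 C; add CellTiter-Glo; after 30 min at room temperature, read luminescence.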
# % is scaled to controls: 0 for no effect and ±100 for the full control effect; potency is read from the fitted curve at half-maximal effect.
SMILES,Potency,"activity change, negative = cytotoxicity"
COc1ccc(C(=O)/C(Br)=C\C(=O)O)cc1,45.8 µM (active),
COc1ccc(-c2cc(=S)ss2)cc1,,9.12% [at 30.3 µM]
O=C(CCCCCCC(=O)Nc1ccccc1)NO,,19.4% [at 30.3 µM]
c1cc(CN2CCCCC2)cc(OCCCNc2nc3ccccc3s2)c1,,0% [at 30.3 µM]
O=c1[nH]c2ccccc2n1CCCN1CCN(C(c2ccccc2)c2ccccc2)CC1,,-4.13% [at 30.3 µM]
Cc1ccc(O)c(C(C)(C)C)c1,inactive,
O=C(OC[C@H]1O[C@@H](OC(=O)c2cc(O)c(O)c(OC(=O)c3cc(O)c(O)c(O)c3)c2)[C@H](OC(=O)c2cc(O)c(O)c(OC(=O)c3cc(O)c(O)c(O)c3)c2)[C@@H](OC(=O)c2cc(O)c(O)c(OC(=O)c3cc(O)c(O)c(O)c3)c2)[C@@H]1OC(=O)c1cc(O)c(O)c(OC(=O)c2cc(O)c(O)c(O)c2)c1)c1cc(O)c(O)c(OC(=O)c2cc(O)c(O)c(O)c2)c1,,8.38% [at 13.5 µM]
COc1cc(Nc2c(C#N)cnc3cc(OCCCN4CCN(C)CC4)c(OC)cc23)c(Cl)cc1Cl,,-3.6% [at 30.3 µM]
N[C@@H](C(=O)N[C@@H]1C(=O)N2C(C(=O)O)=C(Cl)CS[C@H]12)c1ccccc1,,3.89% [at 5.99 µM]
CCCC(=O)O[C@]1(C(=O)CCl)[C@@H](C)C[C@H]2[C@@H]3CCC4=CC(=O)C=C[C@]4(C)[C@@]3(F)C(=O)C[C@@]21C,,0.004% [at 30.3 µM]
Cc1cccc(O)c1N,,-11.3%
CCN(CC)c1ccc(C(=C2C=CC(=[N+](CC)CC)C=C2)c2cc(S(=O)(=O)O)ccc2S(=O)(=O)[O-])cc1,,-25% [at 30.3 µM]
Cc1cc(O)c2c(c1)C(=O)c1cc(O)cc(O)c1C2=O,inactive,
O=C1Cc2cc(CCN3CCN(c4nsc5ccccc45)CC3)c(Cl)cc2N1,,1.1% [at 30.3 µM]
COc1ccccc1OCCNCC(O)COc1cccc2[nH]c3ccccc3c12 (stereo not given),,-5.61% [at 30.3 µM]
O=c1cc(-c2ccc(O)cc2)oc2cc(O)cc(O)c12,inactive,
CCCCCCCC/C=C/CCCCCCCC1=NCCN1CCO,,12.7%
CC1=NN(c2cc(Cl)c(S(=O)(=O)O)cc2Cl)C(=O)C1N=Nc1ccc(S(=O)(=O)O)cc1 (stereo not given),,-4.72%
CN(C)CC/C=C1\c2ccccc2Sc2ccc(Cl)cc21,,0.435% [at 30.3 µM]
C(=C(c1ccccc1)c1ccccc1)c1ccccc1,,-0.433%

SMILES,Potency,"activity change, negative = cytotoxicity"
NC(=O)C1(N2CCCCC2)CCN(CCCN2c3ccccc3CCc3ccc(Cl)cc32)CC1,,-1.7% [at 30.3 µM]
O=C1c2ccccc2C(=O)c2c(O)c(O)cc(O)c21,,-14%
CCCCCCCCNC(C)C(O)c1ccc(SC(C)C)cc1 (stereo not given),,11.7% [at 30.3 µM]
CN1CCCC(CC2c3ccccc3Sc3ccccc32)C1 (stereo not given),,7.47% [at 30.3 µM]
CCOc1ccc2nc3cc(N)ccc3c(N)c2c1,,-10.4% [at 30.3 µM]
CC1=NN(c2ccc(S(=O)(=O)O)cc2)C(=O)C1N=Nc1ccccc1 (stereo not given),,-0.0263%
Nc1ccc(N)c2c1C(=O)c1ccccc1C2=O,,-12.5%
CNCC[C@@H](Oc1ccccc1C)c1ccccc1,,6.36% [at 30.3 µM]
COc1cc([N+](=O)[O-])ccc1N,,-0.75%
Cc1c(C(=O)NN2CCCCC2)nn(-c2ccc(Cl)cc2Cl)c1-c1ccc(Cl)cc1,,-13.8% [at 30.3 µM]
CSc1ccc(/C=C2/C(C)=C(CC(=O)O)c3cc(F)ccc32)cc1,,0.269% [at 30.3 µM]
CC(C)C(OC(=O)c1ccccc1)C(C)(C)COC(=O)c1ccccc1 (stereo not given),,0.927%
CN(C)C(=O)NC1(c2ccccc2)CCN(CCC[C@]2(c3ccc(Cl)c(Cl)c3)CCCN(C(=O)c3ccccc3)C2)CC1,,-5.88% [at 13.5 µM]
Clc1ccc(Cn2c(CN3CCCC3)nc3ccccc32)cc1,,-13.1% [at 30.3 µM]
O=C1CCCCCN1SSN1CCCCCC1=O,,3.89%
CC(COc1ccc(C(C)(C)C)cc1)OS(=O)OCCCl (stereo not given),,-15.4%
c1ccc(-c2ccc(C(c3ccccc3)n3ccnc3)cc2)cc1 (stereo not given),,-6.13% [at 30.3 µM]
Cc1onc(-c2c(Cl)cccc2Cl)c1C(=O)N[C@@H]1C(=O)N2[C@@H]1SC(C)(C)[C@@H]2C(=O)O,,1.41% [at 30.3 µM]
Cc1ccc(N/N=c2\c(=O)cc/c(=N\Nc3ccc(S(=O)(=O)O)cc3)c2=O)c(C)c1,,-10%
CCCCC(CC)CN1CN(CC(CC)CCCC)CC(C)(N)C1 (stereo not given),,-6.93% [at 30.3 µM]
